Laboratory results from PubChem BioAssay (Tox21).
Inconclusive results are not listed. The source made the active and inactive calls. Calls follow the shape of the dose curve; as a rule, active = well fitted inhibition curve with a large enough effect in the repeat runs; inconclusive = weak or mixed curves, or effect the other way; inactive = no such curve, though single readings can be large or run the other way.

Test: qHTS assay to identify small molecule antagonists of the retinoic acid receptor (RAR) signaling pathway (AID 1159552; also: nearly all actives have a fitted effect of over 50% in size)
Conditions: C3RL4 RARE luciferase reporter, retinol-stimulated, 6 h; series mostly up to 92.4 µM
Summary of the method: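 Overnight-plated C3RL4 reporter cells get compound, then retinol to 1 uM final; plates sit 6 hr at 37 C, 5% CO2. A luciferase reagent is added and light output recorded after 30 min at room temperature.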
% is scaled to controls: 0 for no effect and ±100 for the full control effect.

| SMILES | outcome | activity, negative = inhibition |
| --- | --- | --- |
| CCCCCCCCCC(C)=O | inactive | – |
| COP(=O)(OC)OC(c1ccc(Cl)cc1)P(=O)(OC)OC (stereo not given) | inactive | – |
| CCOC(=O)CC(=O)c1ccccc1 | inactive | – |
| CCO[Si](CCCS)(OCC)OCC | inactive | – |
| Oc1ccccc1-c1nnco1 | inactive | – |
| O=C(O)Cc1ccc(Cl)cc1Cl | inactive | – |
| NS(=O)(=O)c1cc2c(cc1Cl)CN(C1CCCCC1)C2=O | inactive | – |
| CC(C)(C)OC(=O)c1ccc(O)cc1 | inactive | – |
| COC(=O)C1CC(=O)C(C(=O)OC)CC1=O (stereo not given) | – | -2.77% [at 8.39 µM] (inactive) |
| CC(C)CC(C)CC(C)CC(C)COC(=O)c1ccccc1C(=O)OCC(C)CC(C)CC(C)CC(C)C (stereo not given) | inactive | – |
| O=C(c1ccc(O)cc1)c1ccc(O)c(O)c1O | inactive | – |
| CC(CC=O)CCCC(C)(C)O (stereo not given) | inactive | – |
| CC(C)c1ccc2cc(C(C)C)ccc2c1 | inactive | – |
| O=C(O)c1cc(Br)c(O)c(Br)c1 | inactive | – |
| O=C1CCCC(=O)O1 | inactive | – |
| NNc1nnc(NN)c2ccccc12 | inactive | – |
| CCCCOCCOC(=O)COc1nc(Cl)c(Cl)cc1Cl | inactive | – |
| CCOC(=O)/C=C/c1ccccc1 | inactive | – |
| OC[C@H](Cc1cccc(O)c1)[C@H](CO)Cc1cccc(O)c1 | inactive | – |
| COCCc1ccc(OCC2CO2)cc1 (stereo not given) | inactive | – |
